Some test systems named below: RPMI-8226 leukemia; OVCAR-5 ovarian; SK-OV-3 ovarian; IGROV1 ovarian; OVCAR-3 ovarian; HS 578T breast; NCI/ADR-RES ovarian; T-47D breast; OVCAR-4 ovarian.
Assay in all cases: NCI-60 one-dose screen, 48 h (100 = growth as untreated, 0 = no growth, -100 = all killed)
Conditions in all cases: 10 µM unless noted

Each structure is given as a SMILES string. Compounds without any hit were thinned out: in the full panel of roughly 83,000, 20% have a hit.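 Assay: single dose, 48 h. Readout: percent growth (0 = no net growth; negative = cell death). Active: <10.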 Unmarked numbers belong to inactive results. Activity calls are given as the source filed them.

With `COC(=O)CCc1cc(O)c2c(c1)[C@@H](C(=O)OC)[C@H](c1ccc(O)c(O)c1)O2`, the growth with RPMI-8226 leukemia was 80.5%; with OVCAR-5 ovarian, 98.3%; with SK-OV-3 ovarian, 97.4%; with IGROV1 ovarian it was 88.1%; with OVCAR-3 ovarian, 27.5%; in the test on HS 578T breast, 74.3%. The growth is 87.8% in the test on NCI/ADR-RES ovarian and 66% in the test with T-47D breast.
In the case of `[2H]c1cc2c(c([2H])c1F)/C(=C/c1[nH]c(C)c(C(=O)NCCN(CC)CC)c1C)C(=O)N2`, the growth is 30.2% in the test with RPMI-8226 leukemia; 28.7% in the test with OVCAR-5 ovarian; 40.6% in the test with OVCAR-4 ovarian; 14.5% in the test with SK-OV-3 ovarian; 30.4% in the test on IGROV1 ovarian; 73.3% in the test with OVCAR-3 ovarian. Also, the values for the growth with HS 578T breast, with NCI/ADR-RES ovarian and in the test on T-47D breast were 44.9%, 65.7% and 68.7%, respectively.
`C#C[C@@]1(O)[C@@H](CO)O[C@@H](n2cc(Cl)c3c(N)ccnc32)[C@@H]1O`: the growth with RPMI-8226 leukemia was 39.9%; in the test on OVCAR-5 ovarian, 111%; in the test on OVCAR-4 ovarian it was 79.9%; in the test on SK-OV-3 ovarian, 95.4%; with IGROV1 ovarian, 88.3%; with OVCAR-3 ovarian it was 47.6%. Besides, the growth in the test on HS 578T breast was 102%; in the test with NCI/ADR-RES ovarian, 28.5%; in the test on T-47D breast, 93.8%.
As to `Nc1c(C(=O)Nc2ccccn2)sc2nc3c(cc12)C(=O)CCC3`, the growth in the test with RPMI-8226 leukemia is 38.5%; with OVCAR-5 ovarian it was 46.9%; with OVCAR-4 ovarian it was 56.8%; with SK-OV-3 ovarian it was 40.3%; in the test on IGROV1 ovarian, 51.3%; in the test on OVCAR-3 ovarian it was 3.09% (active). The growth was 1.79% (active) in the test on HS 578T breast, 21.9% with NCI/ADR-RES ovarian and 33.1% with T-47D breast.
Take `O=C(O)c1cc(N=Nc2ccc(-c3ccc(N=Nc4c(S(=O)(=O)O)cc5ccc(Nc6ccccc6)cc5c4O)cc3)cc2)ccc1O`: the growth in the test on RPMI-8226 leukemia is 104%; in the test with OVCAR-5 ovarian, 109%; with OVCAR-4 ovarian, 102%; in the test with SK-OV-3 ovarian, 98.4%; with IGROV1 ovarian, 100%; in the test with OVCAR-3 ovarian, 103%. The growth was 106% in the test with HS 578T breast, 104% in the test on NCI/ADR-RES ovarian and 89.1% in the test on T-47D breast.
In the case of `COc1ccc(N(C)c2nc(Cl)nc3ccn(C)c23)cc1`, the growth with RPMI-8226 leukemia is 6.35% (active); with OVCAR-5 ovarian, 30.6%; with OVCAR-4 ovarian, 36.6%; in the test on SK-OV-3 ovarian, 7.76% (active); in the test on IGROV1 ovarian it was 26.1%; in the test with OVCAR-3 ovarian it was -12.3% (active). Further, the growth in the test with HS 578T breast is 36.8%; in the test with NCI/ADR-RES ovarian it was 3.41% (active); in the test with T-47D breast it was 74.9%.
Regarding `CC(=O)OCC1SC(OC(C)=O)C(NC(=O)/C=C/CCl)C(OC(C)=O)C1OC(C)=O` (stereo not drawn), the growth was 95.2% in the test with RPMI-8226 leukemia; 148% in the test with OVCAR-5 ovarian; 101% in the test on OVCAR-4 ovarian; 86.4% in the test on SK-OV-3 ovarian; 105% in the test on IGROV1 ovarian; 102% with OVCAR-3 ovarian. For the same compound, the growth in the test on HS 578T breast is 93.5%; in the test with NCI/ADR-RES ovarian, 103%; in the test on T-47D breast it was 90.6%.
Regarding `CCN(CC)CC#CCOC(=O)[C@]1(C)CCC[C@]2(C)[C@H]3C[C@H]4C(C(C)C)=C[C@]3(CC[C@H]21)[C@@H]1C(=O)CCC(=O)[C@@H]14`, the growth in the test on RPMI-8226 leukemia was 17.5%; with OVCAR-5 ovarian, 62.4%; in the test on OVCAR-4 ovarian, 36.4%; in the test on SK-OV-3 ovarian, 77.8%; in the test with IGROV1 ovarian, 64.2%; in the test on OVCAR-3 ovarian, 58.5%. In addition, the growth in the test on HS 578T breast was 69.3%; in the test on NCI/ADR-RES ovarian, 45.7%; with T-47D breast, 35.5%.
Take `O=C(Nc1ccc2ncnc(Nc3cccc(C(F)(F)F)c3)c2c1)c1cccs1`: the growth in the test with RPMI-8226 leukemia is 40.8%; in the test with OVCAR-5 ovarian it was 63.9%; in the test on SK-OV-3 ovarian, 83.7%; in the test with IGROV1 ovarian it was 32.7%; in the test on OVCAR-3 ovarian, 29.1%; in the test with HS 578T breast, 103%. For the same compound, the growth in the test with NCI/ADR-RES ovarian was 55.7%; in the test with T-47D breast, 32.3%.
For `COc1cc(NC(=O)COc2cc(C)nc3ccc(OC)cc23)cc(OC)c1`, the growth is 81.3% in the test on RPMI-8226 leukemia; 107% in the test on OVCAR-5 ovarian; 99% in the test with OVCAR-4 ovarian; 96.3% in the test on SK-OV-3 ovarian; 104% with IGROV1 ovarian; 98.9% with OVCAR-3 ovarian. The growth with HS 578T breast was 95.1%; with NCI/ADR-RES ovarian it was 86.6%; in the test with T-47D breast, 95.8%.

For the origin of these results see PubChem BioAssay (NCI).
